# Test results: PubChem BioAssay (Tox21)
# Records with an inconclusive call do not appear. Where a call stands in place of a potency, no number is given. Activity calls are given as the source filed them. Calls come from the whole dose curve; as a rule, active = well fitted inhibition curve with a large enough effect in the repeat runs; inconclusive = weak or mixed curves; inactive = flat fitted curve, though single readings scatter.
# Molecular target: Voltage-gated inwardly rectifying potassium channel KCNH2 (Homo sapiens) (UniProt Q12809)
# Assay: Human Ether-a-go-go-Related Gene (hERG) channel small molecule antagonists: fluorescence cell-based qHTS assay (AID 1671200); note: nearly all actives have a fitted effect of over 50% in size
# Details: hERG-U2OS cells, FluxOR thallium flux fluorescence; series mostly up to 76.8 µM
# Text: National Center for Advancing Translational Sciences [NCATS]
# U.S. Environmental Protection Agency [EPA]
# National Institutes of Environmental Health Sciences [NIEHS]
# National Toxicology Program [NTP]
# U.S. Food and Drug Administration [FDA]
# Mutations in the hERG channel cause Long QT (LQT) syndrome. LQT syndrome is a cardiac disorder which can cause ventricle arrhythmia and sudden death. Additionally, compounds which block the hERG channel can cause acquired LQT syndrome. Several FDA approved drugs have been removed from the market due to their hERG blocking activity. A cell-based hERG channel inhibition assay can be used to screen chemical compounds that inhibit hERG channel. This assay measures hERG channel activity using thallium ions as surrogate ions to measure potassium into the cells.
# Tox21 Assay Protocol Summary:
# hERG-U2OS cells were resuspended in culture medium and dispensed into 1536-well, black wall/clear-bottom plates at 1000cells/well/3uL using a Multidrop Combi dispenser (Thermo Fisher, Waltham, MA). After plates were incubated at 37 C overnight, 3 uL of Loading Buffer provided by FluxOR II Potassium Ion Channel Assay kit (Thermo, Carlsbad, CA) was added to each well. The assay plates were then incubated at room temperature in the dark for 1h. […] After the assay plates were incubated at room temperature for 10 min, 1 uL of Stimulus Buffer provided by FluxOR II Potassium Ion Channel Assay kit was added into each well and fluorescence intensity (480nm excitation/540nm emission) was continuously measured for 2 min at 1 second intervals using a Functional Drug Screening System (FDSS) 7000EX kinetic plate reader (Hamamatsu, Japan).
# Potency is the fitted concentration of half-maximal effect.
# Chain of Voltage-gated inwardly rectifying potassium channel KCNH2 (Homo sapiens) (Q12809 whole entry, looked up): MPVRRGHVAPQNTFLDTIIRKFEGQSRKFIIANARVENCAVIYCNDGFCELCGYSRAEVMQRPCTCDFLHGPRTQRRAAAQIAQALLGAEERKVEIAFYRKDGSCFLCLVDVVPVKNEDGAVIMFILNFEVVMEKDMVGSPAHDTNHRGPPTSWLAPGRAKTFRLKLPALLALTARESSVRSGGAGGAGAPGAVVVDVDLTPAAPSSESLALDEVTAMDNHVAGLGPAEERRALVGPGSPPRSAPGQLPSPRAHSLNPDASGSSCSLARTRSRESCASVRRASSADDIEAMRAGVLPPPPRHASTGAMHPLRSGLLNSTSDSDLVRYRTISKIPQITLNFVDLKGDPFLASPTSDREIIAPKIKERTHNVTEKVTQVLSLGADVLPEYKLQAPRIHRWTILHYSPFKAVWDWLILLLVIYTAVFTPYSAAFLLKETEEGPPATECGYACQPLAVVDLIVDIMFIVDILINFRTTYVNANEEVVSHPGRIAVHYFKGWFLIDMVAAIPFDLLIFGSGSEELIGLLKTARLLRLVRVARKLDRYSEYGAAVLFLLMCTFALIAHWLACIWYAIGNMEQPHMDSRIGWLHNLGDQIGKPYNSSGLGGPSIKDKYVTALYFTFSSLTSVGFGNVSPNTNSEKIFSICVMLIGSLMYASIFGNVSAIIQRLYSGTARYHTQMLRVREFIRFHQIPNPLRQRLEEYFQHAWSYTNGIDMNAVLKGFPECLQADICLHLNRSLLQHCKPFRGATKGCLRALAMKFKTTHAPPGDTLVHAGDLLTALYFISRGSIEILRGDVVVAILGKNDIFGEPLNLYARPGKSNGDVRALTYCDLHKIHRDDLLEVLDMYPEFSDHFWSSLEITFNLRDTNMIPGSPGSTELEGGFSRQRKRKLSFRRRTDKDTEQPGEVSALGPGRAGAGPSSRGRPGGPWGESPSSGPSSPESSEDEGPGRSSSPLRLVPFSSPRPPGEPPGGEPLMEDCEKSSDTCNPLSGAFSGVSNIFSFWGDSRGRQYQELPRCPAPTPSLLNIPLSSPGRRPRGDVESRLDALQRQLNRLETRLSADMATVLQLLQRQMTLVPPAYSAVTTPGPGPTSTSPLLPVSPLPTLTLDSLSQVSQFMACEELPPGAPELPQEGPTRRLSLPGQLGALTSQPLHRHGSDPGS
SMILES,Potency,"activity change, negative = inhibition"
CCCCCCCCCCCCCCCC(=O)NCCO,inactive,–
CCCCCC1Nc2cc(C(F)(F)F)c(S(N)(=O)=O)cc2S(=O)(=O)N1 (stereo not given),23.9 µM (active),–
CN[C@@H]1[C@@H](O)[C@@H](O[C@@H]2[C@H](O)[C@H](O[C@H]3OC(CN)=CC[C@H]3N)[C@@H](N)C[C@H]2N)OCC1(C)O (stereo not given in full),inactive,–
C=CCOCC(O)CCl (stereo not given),inactive,–
CCNC(=O)/C=C/c1cccc(Br)c1,inactive,–
O=S(=O)(O)CCO,inactive,–
COc1cc2c(Nc3ccc(Br)cc3F)ncnc2cc1OCC1CCN(C)CC1,inactive,–
CCCOC(=O)CCCCC(=O)OCCC,inactive,–
CCN(Cc1cccc(S(=O)(=O)O)c1)c1ccccc1,inactive,–
NCCc1ccn[nH]1,inactive,–
CCN(CCO)c1cccc(C)c1,inactive,–
COC(/C=C(\C)CCC=C(C)C)OC,inactive,–
NS(=O)(=O)c1cc2c(cc1Cl)NC(CC1CCCC1)NS2(=O)=O (stereo not given),inactive,–
Cc1cccc(NC(=S)N(C)C)c1,inactive,–
CCC(=O)c1ccc(O)cc1,inactive,–
N#CCCOCCOCCC#N,inactive,–
CNC(=O)NC,inactive,–
CC(=O)OC(C)(C)Cc1ccccc1,inactive,–
CC(=O)OCC(=O)[C@@]1(O)[C@H](OC(C)=O)C[C@H]2[C@@H]3CCC4=CC(=O)C=C[C@]4(C)[C@@]3(F)[C@@H](O)C[C@@]21C,inactive,–
CCC(C)(CCC(C)C)C(=O)[O-].CCC(C)(CCC(C)C)C(=O)[O-].[Zn+2] (stereo not given),inactive,–

SMILES,Potency,"activity change, negative = inhibition"
Cc1nc2n(c(=O)c1CCN1CCC(C(=O)c3ccc(F)cc3)CC1)CCS2,9.52 µM (active),–
CN(C1CCCCC1)S(=O)(=O)c1ccccc1N,inactive,–
Cc1ccccc1N1CCN(CCc2nnc3n2CCCC3)CC1,inactive,–
CCOC(=O)C(C)(C)C,inactive,–
CCCCOC(=O)C(=O)OCCCC,inactive,–
CC(C)=CC(C)(C)C,inactive,–
CC1CCC(C(C)(C)S)C(=O)C1 (stereo not given),inactive,–
O=C1OC(=O)c2ccccc21,inactive,–
CC(C)CCCCCCOC(=O)C1CCCCC1C(=O)OCCCCCCC(C)C (stereo not given),inactive,–
CC(=O)Nc1ccc(C)cc1,inactive,–
Cn1c(=O)c2c(ncn2CC2OCCO2)n(C)c1=O,inactive,–
C=CCOc1c(Br)cc(C(C)(C)c2cc(Br)c(OCC=C)c(Br)c2)cc1Br,inactive,–
CCC(O)C(C)(C)C (stereo not given),inactive,–
CC(C)COC(=O)CCCCC(=O)OCC(C)C,inactive,–
FC(F)(F)c1ccc(Cl)cc1Cl,inactive,–
COC(=O)CCC(=O)O,inactive,–
C[Si]1(C)N[Si](C)(C)N[Si](C)(C)N1,inactive,–
CCCCOC(=O)C(C)OC(=O)CCC (stereo not given),inactive,–
Nc1ccc(/C=C/c2ccc(N)cc2S(=O)(=O)O)c(S(=O)(=O)O)c1,–,0.168% [at 0.29 µM] (inactive)
CC(=O)OC(C(=O)c1ccccc1)c1ccccc1 (stereo not given),inactive,–
